From PubChem BioAssay AID686979 (National Center for Advancing Translational Sciences (NCATS), 2013) come the findings set out here.

About 50,000 (12%) of roughly 420,000 compounds were called active. Roughly 26% stayed inconclusive and do not appear here. Shown is part of a subset that was picked to be rich in actives. A number with no mark means an inactive call. Calls follow the shape of the dose curve; as a rule, active = well fitted inhibition curve with a large enough effect; inconclusive = small, poorly fitted or top-dose-only effect; inactive = flat fitted curve, though single readings scatter.
% is scaled to controls: 0 for no effect and ±100 for the full control effect; potency is read from the fitted curve at half-maximal effect.

The experiment can be described thus: qHTS for Inhibitors of human tyrosyl-DNA phosphodiesterase 1 (TDP1): qHTS in cells in presence of CPT. Also: nearly all actives have a fitted effect of over 55% in size. As to conditions: chicken DT40 Tdp1-/-;hTDP1 cells + 20 nM CPT, ATP luminescence, 48 h; series mostly up to 46.2 µM; activity change, negative = growth inhibition: at the top concentration. An outline of the steps:
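Cell growth measured by CellTiter-Glo luminescence after a minimum 48 h, 37 C compound exposure with 20 nM CPT in Tdp1-knockout DT40 cells stably expressing hTDP1, seeded 400/well; qHTS titration format.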
With `CCOC(=O)CNC(=O)/C(=C\c1ccc(F)cc1)NC(=O)c1ccccc1`, the “activity change, negative = growth inhibition” value is -0.888%.
Consider `Cc1ccn(-c2cccc(-n3ccc(C)n3)n2)n1`, for which the “activity change, negative = growth inhibition” value is -1.46%.
Still for that read-out and setting: under `O=C(CSc1oc(-c2ccccc2)nc1S(=O)(=O)c1ccc(Br)cc1)NC1CCCCC1` stands 1.11%; under `COc1cc(NC(=O)c2nn(-c3ccc(C)cc3)c(=O)c3c2c2ccccc2n3C)cc(OC)c1OC`, -3.89%.
On the same count and under the same terms, the value for `O=C(N/N=C/c1ccoc1)c1ccc(Cl)cc1Cl` was -6.06%.
`Cc1nnc(N/N=C/c2cccs2)[nH]c1=O`: the “activity change, negative = growth inhibition” value is -11.4%.
Still for that read-out and setting: under `Cc1ccc(S(=O)(=O)N2CCOCC2)cc1C(=O)OC1CCCCC1=O` (configuration not stated) stands -10.5%.
For `Cn1cc(CN2CCCC(CO)C2)c(-c2ccc(Oc3ccccc3)cc2)n1` (configuration not stated), the “activity change, negative = growth inhibition” value is -29.3%.
On the same count and under the same terms, the value for `COc1ccccc1N(C)S(=O)(=O)c1ccc(C(=O)N2CCC(C(N)=O)CC2)cc1` was -21%.
Same read-out and setting: the value for `Nc1cc(N)nc(SCc2cccc(F)c2)n1` was 1.43%; that for `O=C(Nc1ccccc1N1CCOCC1)c1ccncc1` was -1.96%.
`CCCN(CCC)C(=S)Nc1cc(C(=O)OC)ccc1C(=O)OC`: the Potency is 18.4 µM (active).
With `O=C1NC[C@H](CCCCN2C[C@H](Cc3ccc(O)cc3)N(CC3CCCCC3)C(=O)C2=O)N(CCc2ccccc2)C1=O`, the “activity change, negative = growth inhibition” value was -7.53%.
Still for that read-out and setting: under `Cc1nnc(SCC(=O)N/N=C/c2cn(-c3ccccc3)nc2-c2ccc(F)cc2)n1-c1ccccc1` stands -12.7%; under `CCN(C(=O)Cn1c(=O)nc(-c2ccccc2)c2cc(Cl)ccc21)c1cccc(C)c1`, 11.6%; under `CS(=O)(=O)N1CCC2(CC1)CN(Cc1ccccc1)C2`, -3.76%.
`Cn1cnc([N+](=O)[O-])c1Sc1ccccc1`: the Potency is 18.4 µM (active).
On to `O=C(COC(=O)c1n[nH]c2ccccc12)Nc1ccccc1Br`, for which the “activity change, negative = growth inhibition” value is -3.17%.
`S=C(Nc1ccc(Br)cc1Cl)NC1CCN(Cc2ccccc2)CC1`: the Potency is 18.4 µM (active).
For `CSCCC(NC(=O)COc1ccccc1)C(=O)OCCOc1ccc(F)cc1` (configuration not stated), the “activity change, negative = growth inhibition” value is 1.47%.
On the same count and under the same terms, under `N#CC1=C(N)Oc2[nH]c(=S)[nH]c(=O)c2C12C(=O)Nc1ccccc12` (configuration not stated) stands -39.3%; under `CC(=O)NC(=S)Nc1ccc(NC(=S)NC(=O)c2ccc([N+](=O)[O-])cc2)cc1`, 18.6%.
Turning to `CCOC(=O)[C@]12CCC=C1N(CCC1=CCCCC1)C(=O)[C@H](CC(=O)NCc1ccc(C)o1)C2`, the Potency was 16.4 µM (active).
Take `O=C1NC(Nc2nc3ccccc3s2)(C(F)(F)F)C(=O)N1C1CCCCC1` (configuration not stated): the Potency is 25.9 µM (active).
Same read-out and setting: the value for `CCc1cccc(-n2nnc(-c3nsc(NC(=O)c4ccc(C)cc4)n3)c2C)c1` was 9.2 µM (active).
For the molecule `Cc1ccc(CN2C(=O)SC(Nc3ccccc3)C2=O)cc1` (configuration not stated), the “activity change, negative = growth inhibition” value was -16.3%.
On the same count and under the same terms, under `O=C(CN1CCN(S(=O)(=O)c2ccc(Cl)s2)CC1)N1CCCCC1` stands -25.8%.
